A selection: hits, their analogues and other compounds. The true share with any hit is near 9.2%.
FLuc counter = inhibits or activates purified firefly luciferase, miR-21 counter-screen. Potency, µM (highest dose often 57.5 µM), actives largely listed as inhibitors. purified FLuc, Km substrates, luminescence inhibition. hit rate 6.9% among 360,000; further: nearly all actives have a fitted effect of over 55% in size
Target sequence (P08659 whole entry, looked up): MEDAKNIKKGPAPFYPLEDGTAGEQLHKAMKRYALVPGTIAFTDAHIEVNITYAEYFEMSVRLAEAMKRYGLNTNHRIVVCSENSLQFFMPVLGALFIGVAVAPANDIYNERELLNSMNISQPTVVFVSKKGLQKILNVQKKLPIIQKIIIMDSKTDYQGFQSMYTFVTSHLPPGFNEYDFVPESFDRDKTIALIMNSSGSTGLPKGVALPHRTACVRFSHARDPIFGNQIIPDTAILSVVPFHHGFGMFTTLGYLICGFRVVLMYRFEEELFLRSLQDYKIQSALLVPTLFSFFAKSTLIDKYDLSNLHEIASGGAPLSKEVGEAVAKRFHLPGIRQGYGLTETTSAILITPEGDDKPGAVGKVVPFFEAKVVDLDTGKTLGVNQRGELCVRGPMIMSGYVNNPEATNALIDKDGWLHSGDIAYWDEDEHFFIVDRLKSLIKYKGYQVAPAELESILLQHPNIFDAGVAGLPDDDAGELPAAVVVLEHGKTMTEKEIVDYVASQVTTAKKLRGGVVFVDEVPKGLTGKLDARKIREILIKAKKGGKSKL
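Purified P. pyralis luciferase, 10 nM final, with Km-level 10 uM D-luciferin and 10 uM ATP in 50 mM Tris acetate pH 7.5, 10 mM Mg acetate, 0.01% Tween-20, 0.05% BSA; 6-point qHTS titration about 60 µM downward; luminescence read.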
SMN2 splice up = enhancers of SMN2 splice variant expression. HEK293 SMN2-luciferase splicing reporter, luminescence, 30-36 h. AID 1458. Potency, µM (series often up to 46.1 µM), actives largely listed as activators. hit rate 2.8% among 210,000; further: nearly all actives have a fitted effect of over 55% in size
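qHTS luciferase splicing reporter: luminescence rises when SMN2 exon 7 is included in transfected HEK293 cells. Compound exposure lasted 30-36 h at 37C, with 4.5 mM final sodium butyrate as control, followed by a ONE-Glo read.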
NPC1 promoter act = NPC1 promoter activation | Potency, µM (doses to about 9.22 µM), usual class: activators | hit rate 2.4% among 320,000 | Huh7 NPC1 promoter luciferase reporter, 24 h; further: nearly all actives have a fitted effect of over 60% in size
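Quantitative HTS used a cell-based reporter: Huh7 cells stably bearing the NPC1 promoter upstream of luciferase were treated with compounds for 24 h, and promoter activation was read as luminescence.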
ELG1 genotox = genotoxicity induction in ELG1-luciferase HEK293T cells; HEK293T ELG1-luciferase reporter, luminescence, 16 h; Potency, µM (doses to about 46 µM), hits mostly activators; hit rate 1.3% among 330,000; further: nearly all actives have a fitted effect of over 60% in size
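DMSO vehicle served as control against compound-treated ELG1-luciferase HEK293T cells; exposure lasted 16 hr at 37 °C and 5% CO2, followed by ONE-Glo luminescence detection after 30 min.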
ELG1 DNA repair = ELG1-dependent DNA repair inhibition; hit rate 2.3% among 330,000; HEK293T ELG1-luciferase reporter, luminescence, 16 h; DNA damage induced by 5-fluorouridine; Potency, µM (series often up to 46.1 µM), most hits filed as inhibitors; further: nearly all actives have a fitted effect of over 55% in size
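DMSO vehicle served as the neutral condition. Each well held 2,000 cells given 5-fluorouridine plus compound; after 16 hr at 37 °C/5% CO2, ONE-Glo was added and luciferase measured 30 min later.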
Rab9 prom act = activates the Rab9 promoter | Huh7 Rab9 promoter-luciferase reporter, luminescence, 24 h | Potency, µM (doses to about 9.22 µM), actives largely listed as activators | hit rate 2.8% among 320,000 | AID 485297; further: nearly all actives have a fitted effect of over 60% in size
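Luminescence from Amplite-detected luciferase (10 minutes, ambient) reports Rab9 promoter activation. Before that, stable Rab9-luciferase Huh7 cells (1500/well, reduced-serum OP-MEM I plus 10% FBS) were exposed to compound for 24 hours at 37C.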
Numbers stand for hits; - = inactive; ? = inconclusive; . = no result shown; [ ] = remark or other dose. The call rests on the fitted dose curve; in most records, active means well fitted curve in the direction sought with a large enough effect; inconclusive means small, poorly fitted or top-dose-only effect, or another doubt; inactive means no such curve, though single readings can be large; an effect the other way counts as inactive or inconclusive.

SMILES | FLuc counter | SMN2 splice up | NPC1 promoter act | ELG1 genotox | ELG1 DNA repair | Rab9 prom act
CCOC(=O)c1cccc(NC(=O)c2cc3c(=O)n(Cc4cccnc4)ccc3nc2C)c1 | - | . | . | . | . | .
Cc1ccc(Cl)cc1Nc1nc(-c2cccnc2)cs1 | ? | . | - | - | ? | -
COC(=O)N/N=C(\C)c1ccc(Br)cc1 | ? | - | - | - | ? | -
COc1ccc(Cn2c(C3CC3)nc3ccc(NC(=O)c4ccco4)cc3c2=O)cc1 | 15µM | ? | 3.2µM | ? | ? | -
O=C(Nc1ccc(Cl)cn1)c1ccc2c(Cl)c3c(nc2c1)CCC3 | 0.19µM | . | 0.316µM | ? | ? | ?
COc1ccccc1CNc1nc2c(S(=O)(=O)c3ccc(C)c(C)c3)nnn2c2ccc(Cl)cc12 | - | - | . | . | . | .
N#Cc1ccc(NC(=O)CNc2cc(S(=O)(=O)N3CCOCC3)ccc2NCC2CCCO2)cc1 (stereo not given) | - | - | - | - | 8.2µM | -
Cc1ccc(/C=N/NC(=O)c2ccncc2)s1 | ? | . | - | - | - | -
O=C(N/N=C/c1cccc(Oc2ccccc2)c1)c1cccc(O)c1 | 17µM | . | - | - | - | -
O=C(Oc1ccccc1)N1CCC2(CC1)CN(c1ccncc1)C2 | . | - | . | . | . | .
Cc1ccc(-c2ccc(SCC(=O)c3ccccc3)nn2)cc1 | 15µM | 6.3µM | ? | ? | ? | ?
C/C(=N/N1CCN(c2ccccn2)CC1)c1cccc([N+](=O)[O-])c1 | - | -[1.84 µM] | - | - | - | -
COc1ccc(-n2cc(CNCCN3CCOC3=O)c(-c3ccccc3Cl)n2)cc1 | 16.9µM | . | - | - | - | -
CN(C)CCCN(C(=O)c1cccs1)c1nc(-c2ccccc2)cs1 | - | 7.94µM | - | ? | - | -
CCN(c1ccccc1)S(=O)(=O)c1ccc(Cl)c(NC(=O)CN2CCCCCC2)c1 | - | . | - | - | 16µM | -
COc1ccc(CCNC(=O)c2cc3sccc3n2Cc2ccc(Cl)cc2)cc1OC | - | - | . | . | . | .
Cc1ccc(Cn2cc(CCC(=O)NCc3ccccc3F)c3ccccc32)cc1 | - | . | . | . | . | .
Cc1ccc(C)c(-n2[nH]c3c4c(ccc3c2=O)C(=O)c2ccccc2C4=O)c1 | 15µM | - | - | - | - | -
CCCCn1cc(S(=O)(=O)c2ccc(OC)cc2)c(=O)c2cc(F)c(N3CCOCC3)cc21 | - | . | . | . | . | .
CCCCCC(=O)Nc1nc(C)c(-c2csc(Nc3ccc(Cl)cc3)n2)s1 | ? | - | - | - | ? | -
O=C(C1CCN(c2ncnc3c2nc2n3CCCCC2)CC1)N1CCN(c2cccc(Cl)c2)CC1 | - | . | - | - | 2.3µM | -
COC(=O)c1sc(-c2ccccc2)cc1NC(=O)Nc1ccc(F)cc1 | - | - | . | . | . | .
O=C(Nc1ccc(N2CCOCC2)c(Cl)c1)c1c(F)c(F)c(F)c(F)c1F | - | ? | - | - | - | -
CCOc1ccc(CC(=O)Nc2c(C(=O)c3ccccc3)oc3ccc(OC)cc23)cc1OCC | - | - | . | . | . | .
N/C(=N\OC(=O)c1csnn1)c1ccc(C(F)(F)F)cc1 | 19µM | . | ? | - | ? | ?
SMILES | FLuc counter | SMN2 splice up | NPC1 promoter act | ELG1 genotox | ELG1 DNA repair | Rab9 prom act
CSc1ccc(CNc2ccc(Cl)cc2)cc1 | 15µM | - | - | - | ? | ?
C=CCn1c(SCCOc2ccccc2)nnc1C(C)NC(=O)c1ccccc1 (stereo not given) | - | - | - | - | - | -
COc1cccc(C(=O)C2CCCN(C(=O)c3cccc(C#CC(C)(C)O)c3)C2)c1 (stereo not given) | - | - | - | - | 16µM | -
CC(CCC(=O)O)C1CCC2C3C(O)C[C@@H]4CC(O)CC[C@@]4(C)C3CC(O)[C@]12C (stereo not given in full) | . | - | . | . | . | .
Cc1ccc(NC(=O)c2c(NC(=O)c3ccccc3)sc3c2CCC3)cc1 | ? | - | . | . | . | .
CCOC(=O)/C(=C/c1ccc(N2CCC(c3ccccc3)=N2)cc1)C(C)=O | - | - | ? | 21µM | ? | ?
C(=N\Nc1nc(N2CCOCC2)nc(N2CCOCC2)n1)/c1ccco1 | - | - | - | - | - | -
Cc1cc(C(=O)NC2CCCCC2)on1 | - | . | - | - | - | -
COC(=O)c1ccc2[nH]c3c(c2c1)CC(C)CC3 (stereo not given) | 12µM | . | - | ? | ? | -
Oc1ccc(Br)cc1-c1cc(-c2ccccc2)n[nH]1 | - | - | - | - | - | -
COCC(=O)N1CCC2(CC1)CN(C(=O)Nc1ccc(OC)cc1)C2 | . | - | . | . | . | .
CCOc1cc(C(=O)N=c2sccn2C)ccc1OC(F)F | - | . | - | - | - | ?
Clc1ccc(CSc2nnc(-c3ccc4c(c3)OCO4)o2)cc1 | ? | - | - | - | - | -
COc1ccccc1NC(=O)C1=C(C)NC(SCC(=O)c2ccc(C)cc2)=C(C#N)C1c1ccco1 (stereo not given) | - | - | - | - | 16µM | -
O=C(Nc1cccc(-c2cn3cccnc3n2)c1)c1ccc2c(c1)OCO2 | 12µM | - | - | - | ? | -
CCc1ccc(S(=O)(=O)Nc2cccc(-c3ccc4nnc(C)n4n3)c2)s1 | - | . | - | - | - | -
CSCc1ccc(C(=O)NCCSc2ccc(Br)cc2)cc1 | 19µM | . | ? | ? | ? | ?
CC(=O)c1ccc(NC(=O)CSc2cn(CC(=O)N3CCCCCC3)c3ccccc23)cc1 | - | . | . | . | . | .
O=C(Nc1cccc(C(F)(F)F)c1)c1c(O)c2ccccc2[nH]c1=O | - | . | - | - | - | -
COc1ccc(NC(=O)C2CCN(S(=O)(=O)c3c(C)nn(C)c3C)CC2)cc1 | - | . | - | - | - | -
O=c1oc2ccccc2cc1-c1ccc(O)cc1O | ? | - | - | - | - | -
COc1ccc(CC(=O)NCc2ccc3c(c2)CCN3C(=O)c2ccc(Cl)cc2)cc1OC | - | . | . | . | . | .
O=C(Nc1nccs1)c1ccc(-c2ccc(Cl)cc2Cl)o1 | 0.85µM | 14µM | 3.5µM | ? | ? | 3.2µM
CC(=O)c1cc2c(cc1NC(=O)c1cnn(-c3ccc(C)cc3)c1-n1cccc1)OCO2 | - | . | . | . | . | .
O=C(CSc1nnc(-c2c[nH]c3ccccc23)n1CC1CCCO1)Nc1ccc2c(c1)OCCO2 (stereo not given) | - | - | - | - | - | -
CCCCOc1ccc(C(=O)NCc2nnnn2-c2ccc(C)c(C)c2)cc1 | - | . | . | . | . | .
O=C(Nc1ccc(Cl)cc1)N1CCC(c2ccccc2)C1 (stereo not given) | 3.8µM | 13µM | 1.6µM | ? | ? | 1.1µM
O=C(COc1ccc(S(=O)(=O)NC2CCCCC2)cc1)N1CCN(c2ccc(F)cc2)CC1 | - | - | - | - | 9.2µM | -
N#Cc1ccccc1COc1ccc(/C=C/C(=O)O)cc1 | 2.39µM | - | - | - | - | -
C/C(=N\NC(=O)c1ccc(Br)cc1)c1ccccc1 | 3.4µM | 13µM | 0.56µM | ? | ? | 1.3µM
